Screening results from PubChem.
ADAM10 inh: inhibitors of human ADAM10; recombinant ADAM10, EDANS/DABCYL FRET peptide cleavage, 3 h; inhibition, % at 7 µM; actives 0.62% (n = 370,000); AID 720582;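 active means inhibition above a per-campaign cutoff equal to the mean of compounds falling between control-based bounds plus 3 SD, cut at about 20% in these data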
NR3A LBD binder: modulates the human NR3A ligand-binding domain | NR3A LBD differential scanning fluorimetry, Tm shift; 0% = protein alone, 100% = glycine-bound protein | Tm shift relative to glycine control, % at 25 µM | actives 2.5% (n = 340,000);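 active means melting temperature shift of at least 10% of the positive control shift, at one fixed dose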
ADAM17 inh: inhibits human ADAM17; P78536; recombinant ADAM17, EDANS/DABCYL FRET peptide cleavage; inhibition, % at 6.95 µM; actives 0.83% (n = 370,000); AID 720648;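 active means inhibition above the mean of compounds lying between control limits plus 3 SD, set per campaign, cut at about 8.5% in these data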
HGIII-sPLA2 inh: Blocks human group III sPLA2 activity; actives 0.56% (n = 370,000); QFRET BODIPY PC-A2 liposome hydrolysis, fluorescence; inhibition, % at 12.2 µM; Q9NZ20; AID 743126;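 active means inhibition above mean plus 3 SD of compounds lying within the high and low control bounds, cut at about 19% in these data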
Target sequence (Q9NZ20 whole entry, looked up): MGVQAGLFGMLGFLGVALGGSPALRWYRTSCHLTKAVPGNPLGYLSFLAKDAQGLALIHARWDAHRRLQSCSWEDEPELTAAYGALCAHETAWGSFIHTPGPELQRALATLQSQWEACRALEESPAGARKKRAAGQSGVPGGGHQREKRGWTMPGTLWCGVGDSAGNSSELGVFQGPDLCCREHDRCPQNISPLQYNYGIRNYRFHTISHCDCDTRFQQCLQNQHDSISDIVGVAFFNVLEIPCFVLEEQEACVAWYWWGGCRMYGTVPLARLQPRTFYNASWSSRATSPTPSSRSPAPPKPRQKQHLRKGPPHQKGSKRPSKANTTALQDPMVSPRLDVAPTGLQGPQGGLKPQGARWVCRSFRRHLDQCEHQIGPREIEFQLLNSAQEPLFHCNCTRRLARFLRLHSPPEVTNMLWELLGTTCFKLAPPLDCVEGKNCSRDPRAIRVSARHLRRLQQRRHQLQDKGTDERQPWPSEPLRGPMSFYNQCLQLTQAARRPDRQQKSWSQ
FAS-TE inh: inhibitors of human fatty acid synthase thioesterase domain; P49327; AID 602261; inhibition, % at 15 µM; recombinant FAS-TE, OMFH fluorogenic substrate, fluorescence endpoint; actives 0.67% (n = 360,000);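 active means compounds whose normalised, plate-corrected inhibition of enzyme fluorescence in the single-dose primary screen is 50% or more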
Numbers stand for hits; – = inactive; · = no result shown. Hits are enriched below; roughly 4.3% of the tested compounds scored in any of these assays.

SMILES	ADAM10 inh	NR3A LBD binder	ADAM17 inh	HGIII-sPLA2 inh	FAS-TE inh
O=C(O)CCC(=O)Nc1cccc2cccnc12	–	–	–	–	–
COC(=O)CN(Cc1cn(Cc2ccccc2)nn1)S(=O)(=O)c1ccccc1Br	–	·	–	–	·
O=C(Nc1ccc([N+](=O)[O-])cc1)Nc1ccc(N2CCOCC2)c2nonc12	–	18	–	–	–
O=C1CC(N(CCc2ccccc2)C(=S)Nc2ccccc2)C(=O)N1c1ccc(F)cc1 (configuration not stated)	–	27.4	–	–	–
Cc1cccc(NC(=O)C2CCCN(c3nnc(-n4cccc4)s3)C2)c1C (configuration not stated)	–	·	–	–	·
O=C(Nc1cccc(C(=O)O)c1)Nc1ccc2c(c1)OCO2	–	24	–	–	–
CC(C)c1cccc(C(C)C)c1OC(=O)[C@H]1OC(C(C)(C)C)=C[C@@H]1c1ccccc1	–	15.7	–	–	–
COc1ccc(C(=O)Nc2ccc(S(=O)(=O)N3CCCCC3)cc2)cc1	–	24	–	–	–
COC(=O)C12C=C3CC(c4ccc(C(F)(F)F)cc4)=C3C(=O)N1Cc1[nH]c3ccccc3c1C2 (configuration not stated)	–	·	–	–	·
CCCCN(C(=O)C1CC(=O)N(c2ccc3c(c2)OCCO3)C1)c1c(N)n(CCC)c(=O)[nH]c1=O (configuration not stated)	–	–	–	–	–
COC(=O)C1OC(OC2CC[C@]3(C)C(CC[C@@]4(C)[C@@H]3CC=C3[C@@H]5CC(C)(C)CC[C@]5(C(=O)OC5OC(CO)C(O)C(O)C5O)CC[C@]34C)C2(C)C)C(O)C(O)C1O[C@H]1OCC(O)C(O)C1O (some centres not stated)	·	14.6	·	·	–
CCCOC(=O)c1ccc(NC(=O)/C=C/c2cccs2)cc1	–	28	–	–	–
O=C(Nc1ccc([N+](=O)[O-])cc1)Nc1ccc2c(c1)OCCO2	–	21	–	–	–
O=C(Nc1ccc(NC(=O)c2cccs2)cc1)c1ccccc1	–	16	–	–	–
C#CCN1CC(COc2ccccc2)Oc2cccc(Oc3ccc(C(C)C)cc3)c2S1(=O)=O (configuration not stated)	–	·	–	–	·
CCCCNS(=O)(=O)/C=C/c1ccccc1CNC(=O)OC(C)(C)C	–	·	–	–	·
O=C(C=Cc1cccc(O)c1)c1ccccc1O	–	–	–	–	–
O=C(Nc1ccccc1)Nc1ccc(Br)c(Cl)c1	–	30	–	–	–
CCCn1nc(C(=O)Nc2cc(S(=O)(=O)Nc3ccc(OC)cc3)ccc2O)c2ccccc2c1=O	–	27	–	–	–
COc1ccccc1CNC(=O)C[C@H]1CC[C@H]2[C@@H](COc3ccc(NC(=O)Nc4ccccc4)cc3C(=O)N2C)O1	–	·	–	–	·
C=CCNC(=O)c1ccccc1NC(=O)c1ccc(Cl)c(S(=O)(=O)Nc2ccccc2)c1	26.9	14.3	–	–	–
O=C(Nc1ccc(Br)cc1)c1cc([N+](=O)[O-])cc([N+](=O)[O-])c1	–	–	–	–	54.9
CC(=O)c1cc(-c2ccccc2-c2ccccc2)c(=O)n2c1CCC2	–	·	–	–	·
CCOC(=O)c1cnc(-c2ccccc2)nc1Oc1cccc(Cl)c1	–	14.0	–	–	–
O=C1[C@H]2[C@@H](c3ccc(Cl)cc3)N3C(=O)N(c4cccc(F)c4)C(=O)[C@@]3(Cc3ccc(Cl)cc3)[C@H]2C(=O)N1C1CCCCC1	·	14	·	·	96
SMILES	ADAM10 inh	NR3A LBD binder	ADAM17 inh	HGIII-sPLA2 inh	FAS-TE inh
COC(=O)[C@]12C[C@H](CC(=O)N3CCSCC3)C(=O)N(Cc3cccc4ccccc34)C1=C[C@H](COCc1ccccc1)O[C@@H]2C	–	·	–	–	·
O=C(N[C@H](C(=O)N1CCC[C@H]1C(=O)NC1CCCC1)C1CCCCC1)C1CCCC1	–	·	–	–	·
CCCOc1ccc(CNC(=S)N/N=C/c2ccc([N+](=O)[O-])cc2)cc1	–	11	–	–	–
Cc1[nH]c2ccccc2c1/C=N/NC(=O)c1cccc(Br)c1	·	16	·	·	–
COc1cc(C(=O)Nc2ccc3c(c2)nc(C)n3C)cc(OC)c1OC	–	–	–	–	–
C#CCNC(=O)C[C@H]1C[C@@]2(C(=O)OC)C(=C[C@H](C3CCCC3)O[C@@H]2C)N(Cc2ccccc2)C1=O	–	·	–	–	·
CCCCCCC/C=C(\C)[C@@H](O)[C@@H](C)C(=O)N1CCC[C@@H]1C(=O)O	–	·	–	–	·
CN(Cc1ccccc1)C(=O)OCc1cn(Cc2ccc(F)cc2)nn1	–	·	–	–	·
O=C(CNS(=O)(=O)c1ccccc1)N1CCN(c2ccccn2)CC1	–	·	–	–	·
COC(=O)c1cc2c(c3c4cc(F)ccc4n(S(=O)(=O)c4cccc(C)c4)c13)C(=O)N(C)C2	–	·	–	–	·
CCc1ccc(NC(=O)[C@H](C)NC(=O)C2CCN(C(=O)[C@@H](N)CC(C)C)CC2)cc1	–	–	–	–	–
